# In the supplement of paper PMC12494721:
# Experiments:
# Details in all cases: 20 µM; incubation time: 27 h, anaerobic, 37 °C;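 for the amine columns active = adjusted P below 0.05 in both replicates with a change the same way and a mean fold change under 0.8 or over 1.25; inactive = the rest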
# [1] = system: Clostridium sporogenes DSM 1664; assay: growth (OD595) fold change vs plate DMSO controls (fold change (ratio)); higher = more growth
# Procedure, shortened: (§1)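 The measure reported is growth, taken as fold change against the median of DMSO controls on the same plate. Anaerobic mGAM cultures in 96-well plates (27 h, 37 °C) were read at 595 nm, blank-subtracted, corrected for compound background using 20 µM compound solutions in water, and multiplied by a calibration factor of 5 to give OD. Any fold change above 1.5 became NA, and 2 biological replicates were averaged.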
# Escherichia coli IAI1 [2] = assay: as above
# Procedure, shortened: as §1
# [3] = system: Klebsiella aerogenes DSM 30053; assay: as above
# Procedure, shortened: as §1
# [4] = system: Ruminococcus gnavus DSM 108212; assay: as above
# Procedure, shortened: as §1
# [5] = system: Klebsiella aerogenes DSM 30053; assay: fold change of Histamine concentration vs plate DMSO controls (fold change (ratio)); higher = more amine produced, active = hit call of the paper (significant change in both replicates, either direction)
# Procedure, shortened: (§2)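 Each value is the fold change relative to DMSO-only wells on the same plate. Four gut bacterial strains were grown anaerobically in mGAM at 37 °C for 27 h in 80 µL wells, starting at OD 0.1 before a 1:1 dilution, with compounds at 20 µM final (sweeteners 50 µM). Whole cultures were extracted with cold acetonitrile/methanol containing 0.1% formic acid, centrifuged, and amines were quantified by LC–triple-quadrupole MS (dynamic MRM) against external calibration curves with within-batch drift correction. Values are means of 2 biological replicates.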
# [6] = system: Clostridium sporogenes DSM 1664; assay: fold change of Tryptamine concentration vs plate DMSO controls (fold change (ratio)); higher = more amine produced, active = hit call of the paper (significant change in both replicates, either direction)
# Procedure, shortened: as §2
# [7] = system: Ruminococcus gnavus DSM 108212; assay: as above
# Procedure, shortened: as §2
# Escherichia coli IAI1 [8] = assay: fold change of Putrescine concentration vs plate DMSO controls (fold change (ratio)); higher = more amine produced, active = hit call of the paper (significant change in both replicates, either direction)
# Procedure, shortened: as §2
# [9] = system: Klebsiella aerogenes DSM 30053; assay: as above
# Procedure, shortened: as §2
# Escherichia coli IAI1 [10] = assay: fold change of Cadaverine concentration vs plate DMSO controls (fold change (ratio)); higher = more amine produced, active = hit call of the paper (significant change in both replicates, either direction)
# Procedure, shortened: as §2
# [11] = system: Klebsiella aerogenes DSM 30053; assay: as above
# Procedure, shortened: as §2
# [12] = system: Ruminococcus gnavus DSM 108212; assay: fold change of 2-Phenylethylamine concentration vs plate DMSO controls (fold change (ratio)); higher = more amine produced, active = hit call of the paper (significant change in both replicates, either direction)
# Procedure, shortened: as §2
structure (smiles),measurement,setting,value
CCOc1ccc(C(C)(C)COCc2cccc(Oc3ccccc3)c2)cc1,growth,[1],1.14
same,growth,Escherichia coli IAI1 [2],1.03
same,growth,[3],1.01
same,growth,[4],1.13
same,fold change of Histamine concentration,[5],0.97 (inactive)
same,fold change of Tryptamine concentration,[6],1.03 (inactive)
same,fold change of Tryptamine concentration,[7],1.05 (inactive)
same,fold change of Putrescine concentration,Escherichia coli IAI1 [8],1.01 (inactive)
same,fold change of Putrescine concentration,[9],0.984 (inactive)
same,fold change of Cadaverine concentration,Escherichia coli IAI1 [10],0.969 (inactive)
same,fold change of Cadaverine concentration,[11],1.05 (inactive)
same,fold change of 2-Phenylethylamine concentration,[12],1.05 (inactive)
CO/C=C(/C(=O)OC)c1ccccc1COc1cccc(C(F)(F)F)n1,growth,[1],1.04
same,growth,Escherichia coli IAI1 [2],1.03
same,growth,[3],1.05
same,growth,[4],0.952
same,fold change of Histamine concentration,[5],0.977 (inactive)
same,fold change of Tryptamine concentration,[6],1.02 (inactive)
same,fold change of Tryptamine concentration,[7],0.996 (inactive)
same,fold change of Putrescine concentration,Escherichia coli IAI1 [8],1.06 (inactive)
same,fold change of Putrescine concentration,[9],1 (inactive)
same,fold change of Cadaverine concentration,Escherichia coli IAI1 [10],1 (inactive)
same,fold change of Cadaverine concentration,[11],1 (inactive)
same,fold change of 2-Phenylethylamine concentration,[12],0.98 (inactive)
Fc1ccc(Oc2ccnc3cc(Cl)cc(Cl)c23)cc1,growth,[1],1.06
same,growth,Escherichia coli IAI1 [2],1.01
same,growth,[3],1.02
same,growth,[4],1.04
same,fold change of Histamine concentration,[5],1.02 (inactive)
same,fold change of Tryptamine concentration,[6],1.01 (inactive)
same,fold change of Tryptamine concentration,[7],0.957 (inactive)
same,fold change of Putrescine concentration,Escherichia coli IAI1 [8],1.05 (inactive)
same,fold change of Putrescine concentration,[9],1.02 (inactive)
same,fold change of Cadaverine concentration,Escherichia coli IAI1 [10],0.961 (inactive)
same,fold change of Cadaverine concentration,[11],1 (inactive)
same,fold change of 2-Phenylethylamine concentration,[12],0.915 (inactive)
Oc1ccc(Cl)cc1Cc1cc(Cl)ccc1O,growth,[1],0.8
same,growth,Escherichia coli IAI1 [2],0.854
same,growth,[3],0.898
same,growth,[4],0.861
same,fold change of Histamine concentration,[5],1.12 (inactive)
same,fold change of Tryptamine concentration,[6],0.557 (inactive)
same,fold change of Tryptamine concentration,[7],0.513 (active)
same,fold change of Putrescine concentration,Escherichia coli IAI1 [8],1.15 (inactive)
same,fold change of Putrescine concentration,[9],0.996 (inactive)
same,fold change of Cadaverine concentration,Escherichia coli IAI1 [10],1.66 (active)
same,fold change of Cadaverine concentration,[11],0.986 (inactive)
same,fold change of 2-Phenylethylamine concentration,[12],0.605 (inactive)
O=C(O)C(F)(F)C(F)(F)C(F)(F)C(F)(F)C(F)(F)C(F)(F)F [PFHpA (Perfluoroheptanoic acid)],growth,[1],0.939
same,growth,Escherichia coli IAI1 [2],1.01
same,growth,[3],0.994
same,growth,[4],0.995
same,fold change of Histamine concentration,[5],0.997 (inactive)
same,fold change of Tryptamine concentration,[6],1.06 (inactive)
same,fold change of Tryptamine concentration,[7],0.979 (inactive)
same,fold change of Putrescine concentration,Escherichia coli IAI1 [8],1.03 (inactive)
same,fold change of Putrescine concentration,[9],1.02 (inactive)
same,fold change of Cadaverine concentration,Escherichia coli IAI1 [10],1.04 (inactive)
same,fold change of Cadaverine concentration,[11],1 (inactive)
same,fold change of 2-Phenylethylamine concentration,[12],0.98 (inactive)
CC(=O)OCC(=O)[C@H]1CC[C@H]2[C@@H]3CC[C@H]4C[C@H](O)CC[C@]4(C)[C@H]3C(=O)C[C@]12C [Alfadolone acetate],growth,[1],0.985
same,growth,Escherichia coli IAI1 [2],1.26
same,growth,[3],0.997
same,growth,[4],1.11
same,fold change of Histamine concentration,[5],1.03 (inactive)
same,fold change of Tryptamine concentration,[6],1.04 (inactive)
same,fold change of Tryptamine concentration,[7],1.02 (inactive)
same,fold change of Putrescine concentration,Escherichia coli IAI1 [8],1.22 (inactive)
same,fold change of Putrescine concentration,[9],0.981 (inactive)
same,fold change of Cadaverine concentration,Escherichia coli IAI1 [10],1.03 (inactive)
same,fold change of Cadaverine concentration,[11],0.977 (inactive)
same,fold change of 2-Phenylethylamine concentration,[12],1.01 (inactive)
CCOC(=O)OC1=C(c2cc(C)ccc2C)C(=O)N[C@]12CC[C@@H](OC)CC2,growth,[1],0.93
same,growth,Escherichia coli IAI1 [2],1.02
same,growth,[3],0.993
same,growth,[4],0.921
same,fold change of Histamine concentration,[5],1.01 (inactive)
same,fold change of Tryptamine concentration,[6],0.974 (inactive)
same,fold change of Tryptamine concentration,[7],1.02 (inactive)
same,fold change of Putrescine concentration,Escherichia coli IAI1 [8],1 (inactive)
same,fold change of Putrescine concentration,[9],1 (inactive)
same,fold change of Cadaverine concentration,Escherichia coli IAI1 [10],0.963 (inactive)
same,fold change of Cadaverine concentration,[11],1 (inactive)
same,fold change of 2-Phenylethylamine concentration,[12],1.04 (inactive)
CNC(=O)c1cc(C#N)cc(C)c1NC(=O)c1cc(Br)nn1-c1ncccc1Cl,growth,[1],1.13
same,growth,Escherichia coli IAI1 [2],0.996
same,growth,[3],0.981
same,growth,[4],1.06
same,fold change of Histamine concentration,[5],1 (inactive)
same,fold change of Tryptamine concentration,[6],1.2 (inactive)
same,fold change of Tryptamine concentration,[7],1.06 (inactive)
same,fold change of Putrescine concentration,Escherichia coli IAI1 [8],0.935 (inactive)
same,fold change of Putrescine concentration,[9],0.938 (inactive)
same,fold change of Cadaverine concentration,Escherichia coli IAI1 [10],0.886 (inactive)
same,fold change of Cadaverine concentration,[11],1.02 (inactive)
same,fold change of 2-Phenylethylamine concentration,[12],1.08 (inactive)
CC(Cc1ccccc1)NCCC(c1ccccc1)c1ccccc1 (stereo unspecified) [Prenylamine lactate],growth,[1],1.01
same,growth,Escherichia coli IAI1 [2],0.997
same,growth,[3],1
same,growth,[4],1.45
same,fold change of Histamine concentration,[5],0.979 (inactive)
same,fold change of Tryptamine concentration,[6],0.96 (inactive)
same,fold change of Tryptamine concentration,[7],0.913 (inactive)
same,fold change of Putrescine concentration,Escherichia coli IAI1 [8],1.37 (inactive)
same,fold change of Putrescine concentration,[9],0.961 (inactive)
same,fold change of Cadaverine concentration,Escherichia coli IAI1 [10],0.657 (active)
same,fold change of Cadaverine concentration,[11],0.987 (inactive)
same,fold change of 2-Phenylethylamine concentration,[12],0.983 (inactive)
COP(=S)(OC)Oc1ccc(SC)c(C)c1,growth,[1],1.1
same,growth,Escherichia coli IAI1 [2],1.09
same,growth,[3],0.997
same,growth,[4],0.973
same,fold change of Histamine concentration,[5],0.959 (inactive)
same,fold change of Tryptamine concentration,[6],1.02 (inactive)
same,fold change of Tryptamine concentration,[7],1.08 (inactive)
same,fold change of Putrescine concentration,Escherichia coli IAI1 [8],0.971 (inactive)
same,fold change of Putrescine concentration,[9],0.989 (inactive)
same,fold change of Cadaverine concentration,Escherichia coli IAI1 [10],0.98 (inactive)
same,fold change of Cadaverine concentration,[11],1.04 (inactive)
same,fold change of 2-Phenylethylamine concentration,[12],1.12 (inactive)
Cc1cc(C(F)(C(F)(F)F)C(F)(F)F)ccc1NC(=O)c1cccc(I)c1C(=O)NC(C)(C)CS(C)(=O)=O,growth,[1],1.23
same,growth,Escherichia coli IAI1 [2],0.991
same,growth,[3],1.02
same,growth,[4],0.917
same,fold change of Histamine concentration,[5],1 (inactive)
same,fold change of Tryptamine concentration,[6],0.921 (inactive)
same,fold change of Tryptamine concentration,[7],0.939 (inactive)
same,fold change of Putrescine concentration,Escherichia coli IAI1 [8],0.989 (inactive)
same,fold change of Putrescine concentration,[9],1 (inactive)
same,fold change of Cadaverine concentration,Escherichia coli IAI1 [10],1 (inactive)
same,fold change of Cadaverine concentration,[11],0.987 (inactive)
same,fold change of 2-Phenylethylamine concentration,[12],0.908 (inactive)
O=S(=O)(c1ccc(O)cc1)c1ccc(O)cc1 [Bisphenol S],growth,[1],1.08
same,growth,Escherichia coli IAI1 [2],1.02
same,growth,[3],0.994
same,growth,[4],1.04
same,fold change of Histamine concentration,[5],0.949 (inactive)
same,fold change of Tryptamine concentration,[6],1.04 (inactive)
same,fold change of Tryptamine concentration,[7],0.941 (inactive)
same,fold change of Putrescine concentration,Escherichia coli IAI1 [8],0.883 (inactive)
same,fold change of Putrescine concentration,[9],0.939 (inactive)
same,fold change of Cadaverine concentration,Escherichia coli IAI1 [10],0.961 (inactive)
same,fold change of Cadaverine concentration,[11],0.998 (inactive)
same,fold change of 2-Phenylethylamine concentration,[12],0.946 (inactive)
CC(C)OC(=O)Nc1cccc(Cl)c1,growth,[1],1.05
same,growth,Escherichia coli IAI1 [2],1.04
same,growth,[3],1.05
same,growth,[4],0.957
same,fold change of Histamine concentration,[5],0.972 (inactive)
same,fold change of Tryptamine concentration,[6],0.989 (inactive)
same,fold change of Tryptamine concentration,[7],1.02 (inactive)
same,fold change of Putrescine concentration,Escherichia coli IAI1 [8],0.987 (inactive)
same,fold change of Putrescine concentration,[9],0.984 (inactive)
same,fold change of Cadaverine concentration,Escherichia coli IAI1 [10],0.927 (inactive)
same,fold change of Cadaverine concentration,[11],1.01 (inactive)
same,fold change of 2-Phenylethylamine concentration,[12],1.06 (inactive)
